NPC1 prom act = qHTS Assay for NPC1 Promoter Activators. AID 485313, 2010. Huh7 NPC1 promoter luciferase reporter, 24 h. Potency, µM (titrated, usually from 9.22 µM), without a hit: at the highest dose activation, usual class: activators. 320,000 tested, 2.4% active; note: % of control where 0% means no effect; nearly all actives have a fitted effect of over 60% in size
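Luminescence from an NPC1 promoter-driven luciferase reporter in stably transfected Huh7 cells was measured after 24 h compound treatment at 37 °C, followed by 10 min ambient incubation with luciferase detection reagent.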
Rab9 prom act = qHTS Assay for Rab9 Promoter Activators; Huh7 Rab9 promoter-luciferase reporter, luminescence, 24 h; Potency, µM (top dose mostly 9.22 µM), for inactives: at the highest dose activation, negative = inhibition, actives largely listed as activators; 320,000 tested, 2.8% active; note: % of control where 0% means no effect; nearly all actives have a fitted effect of over 60% in size
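Cell-based reporter: Huh7 stable for Rab9 promoter-driven luciferase, plated in reduced-serum medium with 10% FBS at 1500 cells/well, compound-treated 24 h at 37 °C, luminescence read after 10 min reagent.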
ELG1 genotoxic = qHTS screen for small molecules that induce genotoxicity in human embryonic kidney (HEK293T) cells expressing luciferase-tagged ELG1; HEK293T ELG1-luciferase reporter, luminescence, 16 h; Potency, µM (top dose mostly 46 µM), inactives show at the top dose activity change, positive = activation, hits mostly activators; 330,000 tested, 1.3% active; AID 504466, 2011; note: % of control where 0% means no effect; nearly all actives have a fitted effect of over 60% in size
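HEK293T cells expressing luciferase-tagged ELG1 were exposed to compound or DMSO vehicle for 16 hr at 37 °C and 5% CO2. Luciferase activity was then measured with ONE-Glo after 30 min at room temperature.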
SMN2 splice up = qHTS Assay for Enhancers of SMN2 Splice Variant Expression; HEK293 SMN2-luciferase splicing reporter, luminescence, 30-36 h; Potency, µM (highest dose often 46.1 µM), for inactives: at the highest dose activity change, positive = activation, actives largely listed as activators; 210,000 tested, 2.8% active; AID 1458, 2008; note: % of control where 0% means no effect; nearly all actives have a fitted effect of over 55% in size
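HEK293 cells carry an SMN2 minigene-luciferase reporter in which exon 7 inclusion puts luciferase in frame. Cells were seeded at 2000 cells/well, attached for 10-12 hours, then exposed to compounds for 30-36 hours at 37C before ONE-Glo luminescence.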
FLuc modulator = qHTS profiling assay for firefly luciferase inhibitor/activator using purifed enzyme and Km concentrations of substrates (counterscreen for miR-21 project). Luciferin 4-monooxygenase (Photinus pyralis), P08659. purified FLuc, Km substrates, luminescence inhibition. Potency, µM (titrated, usually from 57.5 µM), without a hit: top-dose activity change, negative = inhibition, actives largely listed as inhibitors. 360,000 tested, 6.9% active. AID 588342, 2011;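 note: plate controls were vehicle for no effect and reference inhibitor for full effect; nearly all actives have a fitted effect of over 55% in size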
Target sequence (P08659 whole entry, looked up): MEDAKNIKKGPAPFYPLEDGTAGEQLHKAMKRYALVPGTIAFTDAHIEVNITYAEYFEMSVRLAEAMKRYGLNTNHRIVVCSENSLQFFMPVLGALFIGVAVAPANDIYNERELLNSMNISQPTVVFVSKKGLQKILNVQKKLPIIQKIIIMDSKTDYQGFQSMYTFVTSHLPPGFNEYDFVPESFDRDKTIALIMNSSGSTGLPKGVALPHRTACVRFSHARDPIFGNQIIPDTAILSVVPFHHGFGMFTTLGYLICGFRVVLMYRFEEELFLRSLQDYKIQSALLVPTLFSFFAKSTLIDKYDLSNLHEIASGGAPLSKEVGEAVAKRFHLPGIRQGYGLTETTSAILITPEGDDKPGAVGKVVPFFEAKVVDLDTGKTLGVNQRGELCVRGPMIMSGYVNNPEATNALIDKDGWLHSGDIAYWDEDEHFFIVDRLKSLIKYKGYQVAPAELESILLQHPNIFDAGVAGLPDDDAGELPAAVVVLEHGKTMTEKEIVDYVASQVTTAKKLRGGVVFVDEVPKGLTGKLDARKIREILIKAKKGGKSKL
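Purified P. pyralis luciferase (10nM final) with 10uM D-luciferin and 10uM ATP (Km levels) in 50mM Tris acetate pH 7.5, 10mM Mg acetate, 0.01% Tween-20, 0.05% BSA; qHTS 6-point titration, ~60 µM downward; luminescence read.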
* hit, by the source's call; ? = inconclusive; · = not tested or not shown; [ ] = remark or other dose. Rows were chosen to be rich in hits. Some 7.4% of all compounds tested hit in one or more screens of this group. Calls come from the whole dose curve; as a rule, active = well fitted curve in the direction sought with a large enough effect; inconclusive = small, poorly fitted or top-dose-only effect, or another doubt; inactive = no such curve, though single readings can be large; an effect the other way counts as inactive or inconclusive. Potency is the fitted concentration of half-maximal effect.

SMILES	NPC1 prom act	Rab9 prom act	ELG1 genotoxic	SMN2 splice up	FLuc modulator
O=C(N/N=C/c1ccc(F)cc1)c1ccc(OCc2ccccc2)cc1	2%	-1%	0%	·	0%
Cc1noc(C)c1S(=O)(=O)N(CC(=O)Nc1ccc(F)cc1F)c1ccc(C(C)C)cc1	·	·	·	-41%	-3%
Cn1c(/C=C/c2ccccc2[N+](=O)[O-])nc2ccccc2c1=O	?	?	4%	·	?
CC1(C)C(=O)C(c2ccccc2)=C2CN3C(=O)N(CCc4ccccc4)C(=O)C3(Cc3ccc(C(F)(F)F)cc3)C=C21 (stereo not given)	·	·	·	-17%	·
Cc1ccccc1C(=O)Oc1ccc(-c2csnn2)cc1	0%	-1%	?	·	12µM*
COC(=O)c1cc(C)sc1NC(=O)CN1CCN(C(=O)C2CCCO2)CC1 (stereo not given)	-39%	-43%	-20%	·	0.85µM*
O=C(O)Cc1ccc2oc(-c3ccccn3)nc2c1	-8%	-5%[1.84 µM]	12%	·	?
COc1cccc(/C=N/N2C(=O)CSC2=S)c1O	8%	-1%	2%	11%	27µM*
O=C(c1cc(-c2cccc(Cl)c2)on1)N1CCN(c2ccc(F)cc2)CC1	-4%	-1%	22%	·	1%
CCNc1nc2c(c(=O)[nH]c(=O)n2C)n1Cc1ccc(F)cc1	0%	-2%	23µM*	?	2%
O=C(COc1ccccc1Cl)Nc1cc(NC(=O)COc2ccccc2Cl)cc(C(=O)O)c1	?	4µM*	?	·	?
C=CCN=C1NN=C(c2ccc3c(c2)OCCO3)CS1	1µM*	0.45µM*	0.58µM*	-27%	0.67µM*
Cc1cccc(NC(=O)c2cc(-c3ccc(C)s3)nc3ccccc23)n1	3%	0%	-9%	-31%	11µM*
CCN(CC)S(=O)(=O)c1ccc2c(c1)c(=O)c(C(=O)NCCCN(C)c1ccccc1)cn2C	-1%	-5%	-14%	11µM*	3%
COc1ccc(NC(=O)CN(C)C(=O)CNC(=O)c2ccc3ccccc3c2)cc1	26%	?	14%	·	24µM*
COc1ccc(OC)c(S(=O)(=O)Nc2cccc(-c3ccc(N4CCCCCC4)nn3)c2)c1	-4%	8%	-4%	·	17µM*
O=C(Nc1cnc2ccccc2c1)C1COc2ccccc2O1 (stereo not given)	25%	4µM*	?	-6%	13µM*
CC(C)C1Oc2ccccc2N(CC(=O)N2CCOCC2)C1=O (stereo not given)	-2%	4%	5%	·	0%
COC(=O)c1c(C)[nH]c(C)c1-c1ccccc1Cl	-1%	1%	0%	-13%	11%
COCC(=O)N1CCC2(CC1)CCN(C(c1ccccc1)c1ccccc1)CC2	·	·	·	-1%	·
Cc1cnc(NC(=O)C2CCC(C(C)(C)C)CC2)s1 (stereo not given)	28%	?	12%	·	19µM*
CCCSCCCNC(=O)C1CCN(C(=O)c2cc3sccc3n2C)CC1	·	·	·	-29%	-11%
COCC(=O)N1CCC[C@@]2(CCN(Cc3cc(C(F)(F)F)cc(C(F)(F)F)c3)C2)C1	·	·	·	-9%	·
Nc1nc(-c2ccc3c(c2)CCC(=O)N3)cs1	8%	28%	?	?	?
CCN(C(=O)/C=C/c1ccc2c(c1)OCO2)c1ccccc1	8%	14%	1%	-8%	?
SMILES	NPC1 prom act	Rab9 prom act	ELG1 genotoxic	SMN2 splice up	FLuc modulator
Cc1ccsc1/C=C1/C(=O)NN(c2ccccc2)C1=O	?	-4%	-7%	-4%	9.5µM*
COc1ccc(NC(=O)c2cccc(OC(F)F)c2)cc1Cl	3.5µM*	2.2µM*	5.8µM*	?	11µM*
Cc1cccc(N=Cc2c(O)cc(C)oc2=O)c1	-2%	2%	-5%	6%	?
Cc1ccc(NC(=O)Cn2c(=O)n(CCCCCC(=O)NCc3ccc(F)cc3)c(=O)c3sccc32)cc1C	·	·	·	-5%	0%
O=C(Nc1ccc2oc(-c3ccccc3)nc2c1)c1cccs1	4µM*	2.5µM*	?	3.2µM*	3.8µM*
O=C(NN=C(Cc1ccccc1)Cc1ccccc1)c1ccc(F)cc1	11%	1%	1%	25%	19µM*
COc1cccc(N2CCN(c3ccc4nnc(CCC(=O)O)n4n3)CC2)c1	·	·	·	3%	0%
Nc1nc2c(s1)CCc1c-2cnn1-c1ccccc1	0.79µM*	?	-11%	11µM*	6.7µM*
Cc1cc(N2CCOCC2)n2nc(C(F)(F)F)c(-c3ccccc3)c2n1	-5%	-5%	-3%	·	7%
O=C(c1cc(-c2cccc(Cl)c2)nc2ccccc12)N1CCN(c2ccccn2)CC1	5%	11%	-22%	·	19µM*
O=C(COc1ccc(F)cc1F)Nc1cccnc1	10%	5%	17%	·	-15%
CCCn1cnc2cc(NCc3cccc(OC)c3)ccc21	?	?	16%	13µM*	17µM*
COc1ccc(C(=O)Nc2nc3ccccc3[nH]2)cc1S(=O)(=O)N1CCCC1	3%	-2%	3%	18%	?
O=C(N/N=C/c1ccc2c(c1)OCO2)c1sc2cc(Cl)ccc2c1Cl	0%	-5%	6%	5%	?
C/C(=N\NC(=O)c1c[nH]c2ccccc12)c1ccc2c(c1)OCO2	3%	28%	8%	17%	27µM*
Cc1nc(N)nc(Nc2ccc(C#N)cc2)c1Br	-1%	-5%	1%	·	0%
COc1ccc2nc(NC(=O)CCNC(=O)c3ccco3)sc2c1	3.2µM*	3.2µM*	?	·	12µM*
CCc1ccc(NC(=O)/C(C#N)=C/c2cn(CC(=O)O)c3ccccc23)cc1	0%	2%	0%	4%	?
Cc1cc(C(=O)CSc2nnc(N)s2)c(C)n1Cc1cccs1	0.56µM*	0.28µM*	0.92µM*	-75%	0.85µM*
CCc1nn(CC(=O)NC(C)CC)c(=O)c2cc3c(OC)cccc3n12 (stereo not given)	·	·	·	5%	2%
CCCCN1Cc2c(nc3cc(-c4ccco4)[nH]n3c2=O)C1=O	3%	12%	0%	·	17µM*
COc1ccc(NC(=O)c2ccc(COc3ccccc3)o2)cc1	-2%	-1%	-1%	-22%	24µM*
CCOC(=O)C1CCN(C(=O)CCCOc2ccccc2)CC1	?	?	?	30%	9.5µM*
CCCC(=O)N1CCN(c2nc3ccc(CC)cc3s2)CC1	?	?	13%	·	13µM*
CCOC(=O)c1c(NC(=O)CSc2cn(CCNC(=O)c3c(F)cccc3F)c3ccccc23)sc2c1CCCC2	·	·	·	4%	1%
SMILES	NPC1 prom act	Rab9 prom act	ELG1 genotoxic	SMN2 splice up	FLuc modulator
COc1ccccc1Cn1c(CNS(=O)(=O)c2c(C)cc(C)cc2C)nc2cccnc21	·	·	·	·	-3%
O=C(OCC(=O)N1CCN(C(=O)c2ccco2)CC1)c1cc(-c2cccc(Br)c2)nc2ccccc12	1%	-6%	-23%	-12%	9.5µM*
CN(C)S(=O)(=O)c1ccc(/C(O)=C2/C(=O)C(=O)N(Cc3cccnc3)C2c2cccs2)cc1 (stereo not given)	-3%	3%	0%	·	-7%
O=C(Nc1ccccn1)c1onc2c1CCCC2	0.35µM*	0.4µM*	?	0.71µM*	0.76µM*
O=C(O)CSc1nnc(-c2ccc(O)cc2)o1	·	·	·	3%	?
S=c1[nH]nc(-c2cccs2)n1/N=C/c1cn(-c2ccccc2)nc1-c1ccccc1	12%	5%	1%	·	3.4µM*
